Entries with a potency or affinity are not part of this list. Records with an inconclusive call do not appear. Active and inactive are the calls of the source.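 The calls were made as follows: active = signal drop whose fitted half-maximal concentration is at most twice the top valid dose; inconclusive = flat moderate drop between 30 and 70 percent, or an unreliable fit; inactive = the rest.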
Test: inhibitors of HRE-driven luciferase expression, dose response, ARNT-TACC3 inhibitor project, HeLa cells, luminescence, dry powder samples, 2158-08 (AID 720560)
Conditions: HeLa 3xHRE-luciferase reporter; series mostly up to 60 µM; activity change, negative = inhibition: at the top concentration

Activity change, negative = inhibition, inactive:
CC1CCN(S(=O)(=O)c2ccc(C(=O)Nc3nnc(-c4ccccn4)o3)cc2)CC1 52.4%
O=C(CSc1ccc(-c2ccccn2)nn1)Nc1ccccc1 25.6% [at 30 µM]
CC1CCN(S(=O)(=O)c2ccc(C(=O)Nc3nnc(-c4ccno4)o3)cc2)CC1 17.4%
C=CC1=C(C(=O)O)N2C(=O)[C@@H](NC(=O)/C(=N\O)c3csc(N)n3)[C@H]2SC1 (stereo in doubt) -8.92%
Cc1nnc(NC(=O)c2ccc(S(=O)(=O)N3CCCCC3)cc2)o1 -28.6%
O=C(Nc1nnc(C2=COCCO2)o1)c1ccc(S(=O)(=O)N2CCCCC2)cc1 48.6%
O=C(CSc1ccc(-c2ccccn2)nn1)N1CCCC1 101%
Cc1c(C(=O)N(C)C)sc2nc(-c3ccccn3)[nH]c(=O)c12 38.4%
Cc1ccc(C(=O)Nc2nc(-c3ccccn3)cs2)cc1S(=O)(=O)N1CCOCC1 46.9% [at 30 µM]
O=C(CSc1ccc(-c2ccccn2)nn1)NC1CCCCC1 49.1%

From PubChem BioAssay AID720560 (Broad Institute, 2013)
